# Screening results deposited in PubChem BioAssay by National Center for Advancing Translational Sciences (NCATS).
# Cruzain Triton – cruzain (T. cruzi) inhibition with detergent; purified cruzain, Z-FR-AMC fluorescence, 0.01% Triton; AID 1478; actives 0.43% (n = 200,000); Potency, µM, inactives show max response, negative = inhibition, most hits filed as inhibitors;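 also: plate controls were neutral wells for no effect and buffer without enzyme for full effect; nearly all actives have a fitted effect of over 40% in size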
# Target sequence (P25779 123-467 limits assumed): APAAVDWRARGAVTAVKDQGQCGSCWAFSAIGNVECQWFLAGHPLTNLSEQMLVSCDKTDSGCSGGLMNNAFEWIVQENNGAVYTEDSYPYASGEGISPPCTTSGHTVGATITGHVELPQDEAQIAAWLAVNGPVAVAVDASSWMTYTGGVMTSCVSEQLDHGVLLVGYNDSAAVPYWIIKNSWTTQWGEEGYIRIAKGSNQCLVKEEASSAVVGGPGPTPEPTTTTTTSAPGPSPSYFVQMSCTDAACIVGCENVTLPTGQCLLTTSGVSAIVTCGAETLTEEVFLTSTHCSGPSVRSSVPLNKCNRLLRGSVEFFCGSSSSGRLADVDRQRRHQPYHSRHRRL
#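 Steps: dispense cruzain (1.5 nM final) in acetate buffer pH 5.5 with DTT and 0.01% Triton X-100; pin-transfer compounds; incubate 15 min RT; add Z-FR-AMC (2 uM final); read fluorescence every 30 s, using the 60 s intensity change.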
# Cruzain inh noDet – cruzain (T. cruzi) inhibition without detergent. actives 2.3% (n = 200,000). purified cruzain, Z-FR-AMC fluorescence, no detergent. Potency, µM, for inactives: max response, negative = inhibition, usual class: inhibitors. P25779;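 also: plate controls were enzyme without inhibitor for no effect and buffer without enzyme for full effect; nearly all actives have a fitted effect of over 40% in size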
#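 Purified cruzain at 1.5 nM, pre-incubated 15 min with compound at room temperature in 100 mM sodium acetate pH 5.5, 5 mM DTT, 0.00005% Triton X-100. Reaction started with 2 uM Z-FR-AMC; AMC fluorescence increase over 60 s gives rate.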
# An asterisk follows results filed as active; ? = inconclusive. The list is not random: actives were taken first. Their share in the collection is about 2.4%. Calls follow the shape of the dose curve; as a rule, active = well fitted curve in the direction sought with a large enough effect; inconclusive = small, poorly fitted or top-dose-only effect, or another doubt; inactive = no such curve, though single readings can be large; an effect the other way counts as inactive or inconclusive. Potency is read from the fitted curve at half-maximal effect.
SMILES,Cruzain Triton,Cruzain inh noDet
CC(=O)Oc1oc(-c2ccccc2)nc1C=Nc1ccccc1,25.1µM*,25.1µM*
CCCN(C(=O)c1c(C)oc2ncnc(N3CCOCC3)c12)c1ccc(Cl)c(Cl)c1,-1.7%,12.1%
COc1ccc(Br)cc1CNC(=O)C1COc2ccccc2C1 (stereo not given),-5.3%,-7.0%
COc1ccccc1NC(=O)c1cnc(Nc2ccccc2OC)c2ccccc12,-10.4%,?
COc1cc(NC(=O)CN2CCN(c3ccccc3)CC2)c(C)cc1[N+](=O)[O-],-1.3%,?
COc1cccc(OCc2cc(/C=N/NC(=O)c3ccn[nH]3)ccc2OC)c1,0.7%,-20.4%
COc1ccc(-c2nc(NC(=O)c3ccc(OCC(=O)Nc4ccc(F)cc4)c(OC)c3)sc2C)cc1,-0.1%,-10.3%
Cc1cn2c(=O)c(S(=O)(=O)NC(C)c3ccccc3)c(C)nc2s1 (stereo not given),-4.6%,3.0%
CCOC(=O)/C(=C\Nc1ccccc1C(F)(F)F)Sc1ncc(C(F)(F)F)cc1Cl,-3.3%,?
[S-]C(=Nc1ccc(Cl)cc1)N[n+]1ccccc1,20µM*,7.94µM*
CC(C)c1ccc(C2N3CC4([N+](=O)[O-])CN2CC([N+](=O)[O-])(C3)C4(C)C)cc1 (stereo not given),2.4%,10µM*
COc1ccc(-c2cc(C(F)(F)F)nc(N3CCN(C)CC3)n2)cc1,0.1%,-3.4%
Cc1cccc(Cn2c(=O)n(CCCC(=O)NCc3ccccc3Cl)c(=O)c3ccccc32)c1,2.6%,3.3%
O=C(Oc1ccc2c(c1)O/C(=C\c1ccncc1)C2=O)c1ccccc1,-21.3%,6.8%
O=C(CCN1C(=O)c2ccccc2C1=O)Nc1ccc(-c2nc3ccccc3s2)cc1,-2.1%,25.1µM*
Cc1ccc(OCCSCc2nc3ccccc3[nH]2)cc1,-19.6%,-9.1%
COc1ccc(NC(=O)CCC(=O)c2ccc(-c3ccccc3)cc2)cc1,-1.9%,25.1µM*
CC1=CC(=O)C2=C(C)CC[C@@H]3[C@@H](OC(=O)[C@H]3C)[C@H]12,-1.3%,-9.3%
CSc1ccc(/C=C/C(=O)c2ccc(NC(C)=O)cc2)cc1,-14.1%,?
O=C(NC1CC(=O)N(c2ccc(Cl)cc2)C1)c1ccc2c(c1)OCO2 (stereo not given),0.6%,-3.4%
COc1ccc(/C=N/NC(=S)Nc2ccccc2)cc1COc1ccc(F)cc1,-8.9%,7.94µM*
CCOc1ccc(CNC(=O)C2Cc3ccccc3N2C(=O)CC)cc1 (stereo not given),1.5%,8.0%
Cc1ccc(C(=O)c2coc3c2C(=O)C(=O)c2ccccc2-3)cc1,-1.6%,12.6µM*
CCOCCCn1c(SCC(=O)NCc2ccco2)nc2c(sc3ccccc32)c1=O,-3.4%,-4.0%
CCC1CCCCN1S(=O)(=O)c1ccc(C(=O)Nc2sc3c(c2C(=O)NC)CCC3)cc1 (stereo not given),-0.8%,7.5%
SMILES,Cruzain Triton,Cruzain inh noDet
Cc1cnn(C(=S)NCCc2ccccc2)c1,15.8µM*,12.6µM*
O=C(CCOc1ccccc1)N(Cc1cccnc1)c1nc2c(Cl)cccc2s1,-4.7%,-10.8%
COc1ccc(N2C(=O)CSC23C(=O)N(CC(=O)Nc2ccccc2F)c2ccccc23)cc1 (stereo not given),0.4%,-26.5%
COc1ccc(NS(=O)(=O)c2ccc(OC)c(N(C)S(=O)(=O)c3ccc(Cl)cc3)c2)cc1,-1.1%,-20.8%
Cc1ccc(-n2c(C)cc(-c3csc(N)n3)c2C)cc1,-0.7%,25.1µM*
CC(=O)c1cccc(NS(=O)(=O)c2cccc(S(=O)(=O)c3ccc(Br)cc3)c2)c1,-11.9%,-27.9%
CCCOC(=O)c1c(-c2ccccc2)c(-c2ccccc2)nn(C)c1=O,-5.5%,-8.0%
Cc1cccc(C2=NN(c3ccccc3)[C@H](CO)[C@H]2c2ccccc2)c1,-1.0%,?
C=CCc1ccccc1OCCSc1nc(-c2ccccc2F)nc2cc(=O)[nH]n12,2.1%,?
C/C(CC(=O)Nc1ccc(OCc2ccccc2)cc1)=N\NC(=O)C(=O)Nc1ccc(C)c(Cl)c1,1.3%,7.94µM*
CCC(Sc1nnc2c(n1)[nH]c1ccccc12)C(=O)Nc1ccccc1OC (stereo not given),-8.3%,-6.6%
CCOC(=O)c1ccccc1NC(=O)CSc1cn(CC(=O)N2CCCCCC2)c2ccccc12,-4.9%,-20.2%
COc1cccc(NC(=O)CN2C(=O)CSc3ccc(S(=O)(=O)N4CCCC4)cc32)c1,-3.1%,-8.8%
Cc1ccc(NC(=S)NC(NC(=O)c2ccccc2)C(Cl)(Cl)Cl)c(C)c1 (stereo not given),-9.4%,5.8%
Cc1ccc(CNC(=O)Cn2c(=O)n(-c3cccc(Cl)c3)c(=O)c3sc4ccccc4c32)cc1,-3.0%,12.6µM*
Cc1nn(Cc2ccc(C(=O)n3cccn3)o2)c(C)c1Br,-7.5%,0.7%
O=C(N1CCOCC1)C12CCC3CC(CC(C3)C1)C2,3.7%,-2.2%
O=C(Cn1c(=O)n(Cc2ccc3c(c2)OCO3)c(=O)c2ccccc21)Nc1cccc(Cl)c1,-5.2%,-24.4%
O=C(CNC(=O)c1ccccc1)OCC(=O)N1c2ccccc2Sc2ccccc21,10µM*,10µM*
Cc1cc(OCC(=O)Nc2ccc(N3CCN(C(=O)c4ccco4)CC3)cc2)cc(C)c1Cl,-0.3%,0.8%
COc1ccc(-c2nc(NC(=O)c3ccccc3)sc2-c2ccc([N+](=O)[O-])cc2)cc1,-1.8%,7.94µM*
